# Source: PubChem BioAssay
# Where “and” joins values, the source holds several entries; their conditions need not be identical. Equal values may be shown once. Inconclusive results are not listed. Calls of active or inactive are those of the source. Unless noted, no stated cut-off is given here; in the data, active means inhibition above about 80%; inactive means the rest.
# Columns and labels:
# [1] = viability loss in pontine glioma line – cell-based, SU-DIPG-XIII, MIPE4.0, CellTiter-Glo, qHTS, dose response (AID 1347061; cut-off not given, nearly all actives have AC50 up to about 37 µM;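 further: cells exposed to compound for 48 hours before readout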); details: CellTiter-Glo ATP luminescence
# [2] = viability loss in pontine glioma line – cell-based, JHH-DIPG-1, MIPE4.0, CellTiter-Glo, qHTS, dose response (AID 1347062; cut-off not given, nearly all actives have AC50 up to about 27 µM;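 on AC50: cells exposed to compound for two days before readout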); details: JHH-DIPG-1 viability, CellTiter-Glo ATP luminescence
# [3] = viability loss in pontine glioma line – cell-based, SU-DIPG-IV, MIPE4.0, CellTiter-Glo, qHTS, dose response (AID 1347063; cut-off not given, nearly all actives have AC50 up to about 30 µM;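 further: compound exposure lasted 48 hours before the viability readout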); details: CellTiter-Glo ATP luminescence
# [4] = viability loss in pontine glioma line – cell-based, SU-DIPG-XIII, MIPE5.0, CellTiter-Glo, qHTS, dose response (AID 1347064; cut-off not given, nearly all actives have AC50 up to about 23 µM;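 further: cells exposed to compound for 48 hours before the viability read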); details: CellTiter-Glo ATP luminescence
# [5] = viability loss in pontine glioma line – cell-based, SU-DIPG-XXV, MIPE5.0, CellTiter-Glo, qHTS, dose response (AID 1347065; cut-off not given, nearly all actives have AC50 up to about 26 µM;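 further: cells exposed to compound for 48 hours before ATP readout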); details: CellTiter-Glo ATP luminescence
# [6] = growth inhibition of DIPG cells – cell-based, MIPE4.0 library, CellTiter-Glo luminescence, qHTS (AID 1347066; cut-off not given, nearly all actives have AC50 up to about 30 µM;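 further: cells exposed to compound for 48 hours before readout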); details: SU-DIPG-VI viability, CellTiter-Glo ATP luminescence
# [7] = JHH-DIPG-1 glioma cell viability, MIPE5.0 library, CellTiter-Glo luminescence, qHTS (AID 1347067; cut-off not given, nearly all actives have AC50 up to about 26 µM;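 further: cells exposed to compound for 48 hours before readout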); details: JHH-DIPG-1 glioma viability, CellTiter-Glo ATP luminescence
# [8] = growth inhibition of DIPG cells – cell-based, MIPE5.0 library, qHTS (AID 1347068; cut-off not given, nearly all actives have IC50 up to about 30 µM;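 on IC50: cells exposed to compound for 48 hours before viability readout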); details: SU-DIPG-XXV viability
# [9] = viability loss with induced miR-34 in A549 – imaging, A549 dox-inducible miR-34, nuclei and caspase counts, primary screen (AID 1347080;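 active means compounds whose cell count with miR-34 switched on is under 0.7 times the count with it off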); details: A549 miR-34 inducible, Hoechst nuclei count, 48 h
# [10] = MELAS cybrid and Rieske KO viability enhancers – cell-based, MELAS cybrids, Rieske KO mouse fibroblasts, CellTiter-Glo, primary screen (AID 1508586;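 active means mean z-score across replicates of 1.96 or higher in either the MELAS or the Rieske mutant cell line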;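 further: z relative to plate mean and SD of compound and empty wells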); details: low glucose
# [11] = growth inhibition, single agent or in combination, cell-based, chromothripsis tumors, cisplatin or BGB combos (AID 1671449); details: LFS_MB_P medulloblastoma cells;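 further: cells exposed for 96 hours; 0% = vehicle DMSO and 100% = killing by high DMSO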
# [12] = growth inhibition, single agent and combos, cell-based, chromothripsis tumors, cisplatin or BGB combos (AID 1671450); details: HDN33 neuroblastoma cells, stronger effect = higher value;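 further: cells exposed to compound for four days; 0% = vehicle DMSO and 100% = cell killing by high DMSO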
# [13] = growth inhibition, single agents and combos, ICB984, cell-based, cisplatin or BGB combos, synergistic combos for chromothripsis tumors (AID 1671451; call rule not given here;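 further: cells exposed for 96 hours before readout; 0% = vehicle DMSO and 100% = killing by high DMSO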); details: ICB984 medulloblastoma cells, drug combinations, stronger effect = higher value
# [14] = growth inhibition, single agents and combos, HTB85, cell-based, BGB or cisplatin IC20 combos, synergistic combos for chromothripsis tumors (AID 1671453); details: HTB85 osteosarcoma cells, drug combinations, stronger effect = higher value;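 further: cells exposed for 96 hours before readout; 0% = vehicle DMSO and 100% = high DMSO killing control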
# [15] = growth inhibition, MDA-MB-436, cell-based, BGB or cisplatin combos, synergistic combos for chromothripsis tumors (AID 1671458; call rule not given here;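 further: cells exposed for 96 hours; 0% = vehicle DMSO and 100% = killing by high DMSO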); details: MDA-MB-436 breast carcinoma growth inhibition, drug combinations, stronger effect = higher value
# [16] = BT084 cell growth, single and combined drugs, ICGC_MB145, cisplatin and BGB IC40 combos (AID 1671461); details: BT084 medulloblastoma cells, drug combinations, stronger effect = higher value;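 further: cells exposed to drugs for 96 hours; 0% = vehicle DMSO and 100% = high DMSO full killing control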
# [17] = RCMB18 cell growth, single agent and combined, cisplatin and BGB IC40 combos (AID 1671462); details: RCMB18 medulloblastoma cells, stronger effect = higher value;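 further: cells exposed to compound for four days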
# [18] = CRL1545 cell growth, single agent and combined, cisplatin and BGB IC20 combos (AID 1671464); details: CRL1545 osteosarcoma cells, stronger effect = higher value;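 further: cells exposed to compound for 96 hours before readout; 0% = vehicle DMSO and 100% = high DMSO killing control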
# [19] = measured here: with BGB IC20 combination, at 0.5 µM
# [20] = measured here: with cisplatin IC20 combination, at 0.5 µM
smiles,measurement,setting,value
Nc1ccccc1NC(=O)c1ccc(CNC(=O)OCc2cccnc2)cc1,AC50,[1],14.8 µM (active)
same,AC50,[2],4.69 µM (active)
same,AC50,[3],1.32 µM (active)
same,AC50,[4],3.32 µM (active)
same,AC50,[5],2.35 µM (active)
same,AC50,[6],3.72 µM (active)
same,AC50,[7],2.95 µM (active)
same,IC50,[8],5.25 µM (active)
same,fold change,"[9]; stronger effect = lower value, cell number ratio, induced over uninduced",0.935 (inactive) and 1.04 (inactive)
same,fold change,[9]; measured here: relative caspase fold change +Dox/-Dox,1.69 and 0.81
same,cell count,"[9]; measured here: total cells with miR-34 induction, stronger effect = lower value",3300 and 2250
same,cell count,[9]; measured here: total cells without miR-34 induction,3530 and 2180
same,z-score,"[10]; MELAS cybrid survival, CellTiter-Glo 48 h, stronger effect = higher value",-0.681 (inactive)
same,z-score,"[10]; Rieske KO mouse fibroblast survival, CellTiter-Glo 72 h",-1.12
same,inhibition,"[11]; at 0.5 µM, stronger effect = higher value",20.5% (inactive) and 31.3% (inactive)
same,inhibition,"[11]; measured here: combination with BGB IC20, at 0.005 µM",9.17% and -14%
same,inhibition,"[11]; measured here: combination with BGB IC40, at 0.005 µM",-20.6% and -27.1%
same,inhibition,"[11]; measured here: combination with BGB IC40, at 0.05 µM",-4.42% and -24.6%
same,inhibition,"[11]; measured here: combination with cisplatin, at 0.5 µM, stronger effect = higher value",46.4% and 85.2%
same,inhibition,"[11]; measured here: combination with cisplatin, at 5 µM, stronger effect = higher value",118% and 115%
same,inhibition,"[12]; BGB combo, at 5 µM",97.1% and 92.4%
same,inhibition,[12]; at 0.5 µM,44% (inactive) and 41% (inactive)
same,inhibition,"[12]; cisplatin combo, at 5 µM",99.7% and 97%
same,inhibition,[12]; [19],39.9% and 34.6%
same,inhibition,[12]; [20],48.7% and 57.6%
same,inhibition,"[12]; single agent, at 5 µM",99.3% and 93.9%
same,inhibition,"[13]; BGB IC20 combo, at 0.005 µM",36.5% and 11%
same,inhibition,"[13]; BGB IC40 combo, at 0.005 µM",24.4% and 20.7%
same,inhibition,"[13]; BGB IC40 combo, at 0.05 µM",97.8% and 93%
same,inhibition,[13]; at 0.5 µM,-31.6% (inactive) and -19.6% (inactive)
same,inhibition,"[13]; cisplatin combo, at 0.05 µM",97.7% and 92.8%
same,inhibition,"[13]; cisplatin combo, at 0.5 µM",-49.4% and -14.7%
same,inhibition,"[13]; cisplatin combo, at 5 µM",10.2% and -21.6%
same,inhibition,"[13]; measured here: 5 uM single agent, at 5 µM",20% and -23%
same,inhibition,[14]; at 0.5 µM,57.3% (inactive) and 32.6% (inactive)
same,inhibition,"[14]; measured here: with BGB IC20, at 0.5 µM",48% and 25.2%
same,inhibition,"[14]; measured here: with BGB IC20, at 5 µM",97.7% and 98.3%
same,inhibition,"[14]; measured here: with cisplatin IC20, at 0.5 µM",80.3% and 42.5%
same,inhibition,"[14]; measured here: with cisplatin IC20, at 5 µM",99.8% and 98.9%
same,inhibition,"[14]; single agent, at 5 µM",99.3% and 97.6%
same,inhibition,[15]; at 0.5 µM,18.4% (inactive) and 2.92% (inactive)
same,inhibition,"[15]; measured here: BGB combination, at 0.5 µM",16.3% and -2.7%
same,inhibition,"[15]; measured here: BGB combination, at 5 µM",55.1% and 44.4%
same,inhibition,"[15]; measured here: cisplatin combination, at 0.5 µM",15.5% and -5.2%
same,inhibition,"[15]; measured here: cisplatin combination, at 5 µM",49.1% and 36.5%
same,inhibition,[16]; at 0.5 µM,46.5% (inactive) and 28.3% (inactive)
same,inhibition,"[16]; cisplatin combination, at 0.5 µM",67% and 52.4%
same,inhibition,"[16]; cisplatin combination, at 5 µM",97.3% and 96.5%
same,inhibition,"[16]; measured here: BGB IC40 combination 0.05 uM, at 0.05 µM",51.3% and 7.15%
same,inhibition,"[16]; single agent, at 5 µM",87.5% and 72.2%
same,inhibition,[17]; at 0.5 µM,49.1% (inactive) and 37.1% (inactive)
same,inhibition,"[17]; cisplatin combo, at 5 µM",94.3% and 95%
same,inhibition,"[17]; measured here: BGB IC40 combination, at 0.05 µM",11.6% and 4.4%
same,inhibition,"[17]; measured here: combination with cisplatin, at 0.5 µM",71.2% and 58%
same,inhibition,"[17]; single agent, at 5 µM",95.5% and 86.6%
same,inhibition,[18]; at 0.5 µM,74.5% (inactive) and 39.4% (inactive)
same,inhibition,[18]; [19],71.4% and 25.4%
same,inhibition,[18]; [20],76.1% and 45.2%
same,inhibition,"[18]; single agent, at 0.05 µM",28.6% and -12.8%
same,inhibition,"[18]; single agent, at 5 µM",73.7% and 44.8%
O=C1c2c(O)cc(O)cc2O[C@H](c2cc(O)c(O)c(O)c2)[C@H]1O,outcome,[1],inactive
same,outcome,[2],inactive
same,outcome,[3],inactive
CN1C(=O)C[C@H](C(=O)N[C@@H](Cc2cnc[nH]2)C(=O)N2CCC[C@H]2C(N)=O)NC1=O,outcome,[1],inactive
C=C1/C(=C\C=C2/CCC[C@]3(C)[C@@H]([C@H](C)/C=C/[C@H](C)C(C)C)CC[C@@H]23)C[C@@H](O)C[C@@H]1O,AC50,[1],8.33 µM (active)
same,AC50,[2],0.418 µM (active)
same,AC50,[3],5.9 µM (active)
same,AC50,[5],18.6 µM (active)
same,AC50,[6],23.5 µM (active)
same,AC50,[7],26.3 µM (active)
same,outcome,[8],inactive
c1nc2nc(Nc3ccc(N4CCOCC4)cc3)nc(NC3CCCCC3)c2[nH]1,AC50,[1],9.35 µM (active)
same,AC50,[2],16.6 µM (active)
same,AC50,[3],14.8 µM (active)
same,AC50,[5],2.09 µM (active)
same,AC50,[6],8.33 µM (active)
same,AC50,[7],5.9 µM (active)
same,outcome,[8],inactive
